Assay results taken from PubChem BioAssay (NCI).
This is part of a sample that, as a whole, favours compounds with a hit. Of some 79,000 tested, about 15% had one in any assay. Cut-off read from the data, not from the text of the source: active = growth inhibition above about 70%; inactive = the rest.

Key:
[1] = NCI Yeast Anticancer Drug Screen. Data for the rad50 strain (AID 155);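 note: 0% = growth of vehicle-only cultures of the same strain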; settings: S. cerevisiae rad50 strain growth inhibition; at 50.0 µM; active compounds read high
Method in brief: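 Genetically altered yeast (DNA repair pathway); compound treatment; growth inhibition vs vehicle ctrl.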

[2] = NCI Yeast Anticancer Drug Screen. Data for the mec2-1 strain (AID 157); settings: S. cerevisiae mec2-1 strain, at 50.0 µM, active compounds read high
Method in brief: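 Each compound was tested on mec2-1 yeast, a strain altered in DNA damage repair or cell cycle control. Growth inhibition is reported relative to vehicle.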

[3] = NCI Yeast Anticancer Drug Screen. Data for the sgs1 mgt1 strain (AID 161);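 note: 0% = growth of cultures given vehicle only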; settings: S. cerevisiae sgs1 mgt1 strain, at 50.0 µM, active compounds read high
Method in brief: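 Genetically altered yeast, compound exposure, growth inhibition relative to vehicle.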

[4] = NCI Yeast Anticancer Drug Screen. Data for the cln2 rad14 strain (AID 165);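 note: 0% = growth equal to vehicle treated cultures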; settings: S. cerevisiae cln2 rad14 strain, at 50.0 µM, active compounds read high
Method in brief: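 Test compounds were added to cln2 rad14 yeast cultures; inhibition of growth was then determined by comparison with vehicle treatment.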

[5] = NCI Yeast Anticancer Drug Screen. Data for the bub3 strain (AID 167); settings: S. cerevisiae bub3 mutant strain, at 50.0 µM, active compounds read high
Method in brief: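 Yeast carrying a defined mutation is treated with each compound, and growth is compared with that of vehicle-exposed cells to give inhibition.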

[6] = NCI Yeast Anticancer Drug Screen. Data for the mlh1 rad18 strain (AID 175); settings: S. cerevisiae mlh1 rad18 strain growth inhibition; at 50.0 µM; active compounds read high
Method in brief: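 Inhibition values reflect reduced growth of mutant yeast versus vehicle-treated controls following compound exposure; the mutations affect DNA damage repair.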

Measured: growth inhibition

CC(=O)ON=C(C1CC1)C1CC1
inactive: [1] -6% | [2] 3.5% | [3] -6.4% | [4] 4.3% | [5] -13% | [6] -3.3%

CN1c2ccccc2Oc2ccc3ccccc3c21
inactive: [1] 13.8% | [2] -24.6% | [3] 0.95% | [4] -4.3% | [5] -8.2% | [6] 12.8%

COCC(O)CC#N (stereo not given)
inactive: [1] 14.1% | [2] 4% | [3] -3.65% | [4] 7.65% | [5] 9.65% | [6] 3.9%

COc1ccc(Nc2nnc(-c3nsc4ccccc34)s2)cc1
inactive: [1] -2.5% | [2] -28.4% | [3] -37.9% | [4] 22.2% | [5] -27.9% | [6] -24.9%

CSc1nc(NC2OC(CO)C(O)C(O)C2O)cc(=O)[nH]1 (stereo not given)
inactive: [1] 3.5% | [2] 4.2% | [3] 2.85% | [4] -9.8% | [5] 7.5% | [6] -2.9%

CN(C)c1ncnc2c1ncn2C1OC(CO)C(N)C1O (stereo not given)
inactive: [1] 19.2% | [2] 3% | [3] 26.1% | [4] 0.55% | [5] 28.5% | [6] 20.6%

COC(=O)N1c2ccccc2[C@@H](O)[C@@H]1OC
inactive: [1] 14.4% | [2] 11.7% | [3] 7.25% | [4] -4.7% | [5] 11.7% | [6] -6.6%

CN1C(=O)C(=C2CCCCC2)SC1=S
inactive: [1] 0.55% | [2] 7.8% | [3] -11.6% | [4] -4.3% | [5] 2.8% | [6] 2.15%

CC1OC(Cc2ccccc2)OC1C (stereo not given)
inactive: [1] 12.4% | [2] 13.8% | [3] 16.7% | [4] 0.4% | [5] 12.6% | [6] 9.9%

Cc1nn(C(=O)c2cccnc2)c(-c2ccccc2)c1N=Nc1ccc(C(=O)O)cc1
inactive: [1] -16.5% | [2] 11.2% | [3] 4.65% | [4] 29.4% | [5] -2.8% | [6] 18.8%

O=C(Cc1ccccc1)NC(=O)Nc1ccccc1
inactive: [1] -7.5% | [2] -10.2% | [3] -8.4% | [4] -0.15% | [5] -3.1% | [6] 0.4%

CNC1=C(Sc2ccc(Cl)cc2)C(=O)c2ccccc2C1=O
inactive: [1] -0.4% | [2] 19.4% | [3] 1.45% | [4] 3.25% | [5] 2.75% | [6] 0.35%

Cc1cc2nnnn2c2ccccc12
inactive: [1] -30.1% | [2] -20.6% | [3] -17.1% | [4] -2.35% | [5] -6.8% | [6] -19.8%

OCCOc1ccc(C(Cc2ccccc2)N(CCO)CCO)cc1 (stereo not given)
inactive: [1] -10.1% | [2] 2.15% | [3] 7.5% | [4] -12.6% | [5] 4.7% | [6] -1.45%

Cc1nc(-c2nc(C)c(C(=O)NN(C)C)s2)sc1C(=O)NN(C)C
inactive: [1] 28.4% | [2] -7.8% | [3] 23.2% | [4] 23.7% | [5] 3.1% | [6] 22%

NC(=O)N/N=C\CC(O)(C(F)(F)Cl)C(F)(F)Cl
inactive: [1] -33.9% | [2] -29.2% | [3] -15.6% | [4] -1.5% | [5] 3.2% | [6] -3.1%

O=C(CSc1cc(Cl)c(Cl)cc1Cl)Nc1cccc(Cl)c1
inactive: [1] -7.9% | [2] -6.9% | [3] 6.3% | [4] -12.6% | [5] -2.85% | [6] 3.5%

CCCCCCCCCCCCCCCCCCOC(=O)C1CCCN1 (stereo not given)
inactive: [1] -10% | [2] 22.9% | [3] 12.8% | [4] 3.15% | [5] 12.4% | [6] 8.6%

CCCCC(/C=C\C(=O)O)CC (stereo not given)
inactive: [1] 29.7% | [2] -6.1% | [3] -11.8% | [4] 5.05% | [5] 5.75% | [6] 14.4%

CC1(C)[C@@H]2C[C@H]1C(Cc1ccccc1C[C@H]1c3cc(-c4ccccn4)ncc3[C@H]3C[C@@H]1C3(C)C)c1cc(-c3ccccn3)ncc12 (stereo not given in full)
inactive: [1] 43.3% | [2] 39.3% | [3] 10.4% | [4] 24.4% | [5] 12.2% | [6] -32.4%

C/C=C(\C)C(=O)OC1C2C(C)C(=O)OC2C(O)C(C)C2C=CC(=O)C21C (stereo not given)
inactive: [1] -21.1% | [2] -23.5% | [3] -7.9% | [4] 9.4% | [5] -21.4% | [6] 6.5%

COc1ccc(SC(N(C)C)=[N+](C)C)cc1
inactive: [1] -17.1% | [2] 1.1% | [3] 7.1% | [4] 11.4% | [5] 2.8% | [6] 3.8%

COc1ccc2nc(-c3ccccc3)cc(OCC(=O)O)c2c1
inactive: [1] -30.2% | [2] 21.2% | [3] -7.5% | [4] -13.1% | [5] 10.1% | [6] -15.8%

C/C(=N\Nc1ccc2ccccc2n1)c1ccccc1O
inactive: [1] -19% | [2] -25.4% | [3] -37.3% | [4] -25.8% | [5] -66.5% | [6] -3.5%

O=[N+]([O-])c1ccc2c(c1)Sc1ccccc1N2
inactive: [1] -16.8% | [2] -14.4% | [3] -26.7% | [4] -21.8% | [5] -25.2% | [6] -22.6%

CC(C)NC(=O)CC(NCc1ccccc1)C(=O)O (stereo not given)
inactive: [1] 5.85% | [2] 6.8% | [3] 21.1% | [4] 9.5% | [5] -6.8% | [6] 10.2%

CC1=CC(=O)c2ccc(F)cc2C1=O
inactive: [1] -11.8% | [2] -3.85% | [3] 15% | [4] -2.9% | [5] -7.95% | [6] 13.8%

O=C1CCCc2[nH]c3ccc(Cl)cc3c21
inactive: [1] -1.9% | [2] 0.3% | [3] -10.9% | [4] -21.9% | [5] -14.2% | [6] 12.9%

COc1cc(C(C)O)c[n+](CCC2CNc3ccccc32)c1 (stereo not given)
inactive: [1] -4.65% | [2] -2.2% | [3] 5.8% | [4] 18.6% | [5] 6.45% | [6] -21.1%

CC(C)(C)c1ccc2c(c1)C(O)(C#Cc1ccccc1)c1ccccc1C2(O)C#Cc1ccccc1 (stereo not given)
inactive: [1] 11.6% | [2] -7.5% | [3] 1.5% | [4] 9.35% | [5] 0.05% | [6] 14.1%

C/C(CC(C)(C)C)=N/NS(=O)(=O)c1ccc(C)cc1
inactive: [1] 7.7% | [2] -1.6% | [3] 9.8% | [4] 1.75% | [5] 5.45% | [6] 12.7%

CCc1[nH]c(=O)c2oc3cc4ccccc4cc3c2c1C(=O)O
inactive: [1] -43.9% | [2] -35.5% | [3] -55.6% | [4] -29.4% | [5] -17.8% | [6] -70.3%

Cc1ccc(CN2CCOCC2)c(O)c1
inactive: [1] 18.9% | [2] 9.15% | [3] -0.65% | [4] -0.1% | [5] -7.45% | [6] -11.4%

COc1cc2c(cc1O)C(=O)CCC(C(=O)O)=C2
inactive: [1] 14.2% | [2] -12.8% | [3] 3.65% | [4] -14.8% | [5] 2% | [6] 14.6%

CCOC(=O)c1nc2ccccc2nc1Nc1ccc(OC)c(OC)c1
inactive: [1] -30.2% | [2] -31.5% | [3] -15.9% | [4] -15.6% | [5] -16.6% | [6] -19.3%

BrCCCCCCCCCBr
inactive: [1] 9.75% | [2] -3.35% | [3] 1.05% | [4] 12.9% | [5] -16.6% | [6] 29.1%

O=C(O)CC(C(=O)O)=C1CCCCC1
inactive: [1] 11.8% | [2] 13.4% | [3] 0.5% | [4] 8.15% | [5] 8.75% | [6] -0.3%

COc1ccc(/C(=C/n2ccnc2)C(O)c2ccc(OC)c(OC)c2)cc1OC (stereo not given)
inactive: [1] -16.5% | [2] -11.8% | [3] -31.8% | [4] -2.25% | [5] -2.8% | [6] -11.3%

O=c1[nH]nc(Cc2ccc(Cl)cc2)n1O
inactive: [1] 3.3% | [2] 5.3% | [3] 0.1% | [4] -26.6% | [5] -13.5% | [6] 1.65%

Cc1cccc2c1sc1c(C)cc(C(=O)CCC(=O)O)cc12
inactive: [1] 9% | [2] 11.2% | [3] 5.3% | [4] 3.4% | [5] 20.4% | [6] 25.4%
